Nrf2 inh: Nrf2 pathway inhibition; 2.1% of 360,000 active; Potency, µM (top dose mostly 46 µM), inactives show top-dose activity change, negative = inhibition, hits mostly inhibitors; A549 ARE-Fluc reporter, luciferase luminescence, 18-24 h; note: % is set by controls: 0 for no effect and ±100 for the full control effect; nearly all actives have a fitted effect of over 60% in size
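A549 ARE_Fluc cells, 5000/well, 5% FBS OPTI-MEM; compounds in dose-response, 18-24 h at 37 °C/5% CO2; CellTiter-Fluor viability read (Ex 405/Em 525), then BugLite luciferase luminescence = Nrf2 activity.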
ELG1 DNA repair: blocks ELG1-dependent DNA repair in HEK293T cells; Potency, µM (doses to about 46.1 µM), inactives show at the top dose activity change, negative = inhibition, hits mostly inhibitors; 2.3% of 330,000 active; HEK293T ELG1-luciferase reporter, luminescence, 16 h; DNA damage induced by 5-fluorouridine; note: % is set by controls: 0 for no effect and ±100 for the full control effect; nearly all actives have a fitted effect of over 55% in size
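Reporter activity after DNA damage by 5-fluorouridine is monitored. Compound-treated cells incubate 16 hr at 37 °C, then ONE-Glo is added for 30 min before luminescence reading.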
Nrf2 activator: activates Nrf2 signaling; 0.31% of 410,000 active; Potency, µM (series often up to 46.1 µM), for the others: at the highest dose activation, actives largely listed as activators; AREc32 ARE-luciferase reporter (MCF7-derived line), luminescence, 24 h; note: % of control where 0% means no effect; nearly all actives have a fitted effect of over 65% in size
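Luciferase luminescence (Steady-Glo, 30 min at room temperature) served as the read-out of ARE activation in AREc32 cells treated with compounds for 24 hr at 37 deg C.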
A549 tox: counter-screen for Nrf2 inhibitors: cytotoxicity in A549 cells; A549 ARE-Fluc cells, CellTiter-Fluor viability, 18-24 h; Potency, µM (doses to about 46 µM), inactives show top-dose activity change, negative = cytotoxicity, most hits filed as inhibitors; 0.16% of 390,000 active; AID 504648; note: % is set by controls: 0 for no effect and ±100 for the full control effect
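A549 ARE-Fluc cells in 5% FBS OPTI-MEM, 5000 cells/well, rested 2 h then exposed to compounds in concentration-response for 18-24 h at 37 °C. Viability by CellTiter-Fluor fluorescence (Ex 405/Em 525) after 30 min; luciferase luminescence (BugLite, 15 min, RT) read afterwards.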
Starred values were filed as active, the others as inactive; ? = inconclusive; . = not tested or not shown; [ ] = dose if it differs, or a comment. Sampled rows, rich in hits. Any-hit rate of the full collection: about 3.7%. Calls come from the whole dose curve; as a rule, active = well fitted curve in the direction sought with a large enough effect; inconclusive = small, poorly fitted or top-dose-only effect, or another doubt; inactive = no such curve, though single readings can be large; an effect the other way counts as inactive or inconclusive. Potency is the fitted concentration of half-maximal effect.

SMILES	Nrf2 inh	ELG1 DNA repair	Nrf2 activator	A549 tox
O=C(CN1CCN(Cc2ccc3c(c2)OCO3)CC1)Nc1cc(S(=O)(=O)N2CCCC2)ccc1Cl	?	?	-1%	-14%
CCNC(=S)N1CCN(c2nc(-c3ccc(F)cc3)cs2)CC1	18µM*	?	1%	3%
CCCCNC(=O)c1cc2c(-c3ccc(Cl)cc3)nn(C)c2s1	?	-3%	10%	-2%
COc1cc(NC(=O)COc2cccc3c2OC(C)(C)C3)cc(OC)c1OC	10µM*	13µM*	0%	-13%
COc1ccc(C(=O)/C=C/C(=O)N(CC(=O)NC2CCCCC2)CC2CCCO2)c(O)c1 (stereo not drawn)	21µM*	?	?	?
COc1ccc(OC2C(=O)N(c3cc(C)ccc3C)C2c2ccc(OC)c(OC)c2)cc1 (stereo not drawn)	-22%	18µM*	0%[9.22 µM]	4%
O=S(=O)(c1cccs1)N1CCN(c2ccnc3cc(Cl)ccc23)CC1	?	?	0%	?
Cc1ccc(NC(=O)C2CCN(c3ncnc4sc(C)c(C)c34)CC2)cc1S(=O)(=O)N(C)C	23µM*	?	0%	-16%
COc1ccc(NS(=O)(=O)c2ccc3oc(SCc4ccc(F)cc4)nc3c2)cc1	18µM*	-12%	4%	-5%
CC(C)(C)OC(=O)C[C@@H]1C/C=C\C[C@@H](CC(=O)N(CCO)Cc2ccccc2)C(=O)N[C@@H](c2ccccc2)COC1=O	-12%	15µM*	5%	2%
Cc1cccc(CN2CCc3c(OCC(=O)N4CCCc5ccccc54)cccc3C2=O)c1	?	?	6%	?
CN(Cc1ccc(OC(F)F)cc1)C(=O)c1ccc(S(=O)(=O)N(C)c2ccccc2)cc1	?	?	1%	-6%
CC(=O)c1cccc(NS(=O)(=O)c2ccc(N/C=C\C(=O)c3ccc(F)cc3)cc2)c1	26µM*	?	5%	?
COCc1c(C(=O)OCC(=O)c2c(N)n(CC(C)C)c(=O)n(C)c2=O)oc2ccccc12	21µM*	?	-1%	-4%
Cc1ccc(-c2csc(N3CCC[C@@H]3C(=O)NCCn3c(-c4ccncc4)nc4ccccc43)n2)cc1	?	15µM*	-1%	-12%
COc1cc2cc(CN(Cc3nnnn3Cc3ccco3)C3CCCCC3)c(=O)[nH]c2cc1OC	18%	0%	-1%	-14%
CC(=O)Nc1ccc(NC(=O)COC(=O)/C(=C/c2ccccc2)n2nnnc2C)cc1	?	?	?	-9%
Cc1ccccc1/C=C\c1nc2ccccc2c(=O)n1Cc1ccccc1	-21%	29µM*	13%	2%
CC(=O)N/C(=C\c1ccc(F)cc1)C(=O)OCc1ccccc1	-11%	2%	2%	1%
COc1ccc(NC(=O)CSc2nc3sc(C)cc3c(=O)n2C)c(OC)c1	18µM*	?	-1%	-11%
CC(C)Sc1nc(SCC(=O)O)c2c3c(sc2n1)COC(C)(C)C3	?	?	4%	-2%
C(=C\c1ccccn1)/c1ccccn1	26%	?	5%	-3%
CCn1c(/C=C/c2c[nH]c3ccccc23)nc2ccccc2c1=O	?	?	8%	1%
Cn1c(N)c(C(=O)COC(=O)CC(NC(=O)c2ccccc2Cl)c2ccccc2)c(=O)n(C)c1=O (stereo not drawn)	-13%	-16%	?	-1%
CC(C)(C)C(=O)c1c(N)[nH]c(C(=O)c2ccccc2)c1-c1ccc(C(F)(F)F)cc1	.	.	2%	.
SMILES	Nrf2 inh	ELG1 DNA repair	Nrf2 activator	A549 tox
CC(C)(C)c1ccc(C(=O)Nc2ccc(Cl)cc2)cc1	?	?	6%	0%
Cc1ccc(C)c(N2CCN(C(=O)C3CCCN(S(=O)(=O)c4c(C)noc4C)C3)CC2)c1 (stereo not drawn)	16µM*	15µM*	0%	3%
CC(C)c1nnc(NC(=O)c2nc(S(=O)(=O)Cc3ccccc3F)ncc2Cl)s1	5%	?	-2%	-12%
O=C(NCCc1ccc(Cl)cc1)c1cc2c(s1)-c1ccccc1OC2	?	.	-1%	0%
Cc1ccc([N+](=O)[O-])cc1N=C1C(=O)Nc2ccccc21	-28%	?	?	-8%
O=C(N/N=C/c1c(Cl)nc2ccccn2c1=O)c1cccnc1	?	16%	14µM*	4%
Cc1ccc(S(=O)(=O)N2CCOCC2)cc1C(=O)Nc1nc(-c2cccnc2)cs1	-10%	12µM*	-1%	-5%
CCOC(=O)c1cccc(NC(=O)CCc2nc(-c3ccc(C)cc3)no2)c1	?	?	0%	-28%
